# PubChem BioAssay AID1259417 (TB Discovery Research, Infectious Disease Research Institute, 2018)
# Hit rate of the full screen: of about 1,100 compounds, about 760 (69%) were called active. No rule for the calls is given here. The set was probably picked from earlier hits. The list shows a part of the results.
# Test: M. tuberculosis growth inhibition, HTS (AID 1259417);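 also: bacteria grown with compound for 5 days at 37 °C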
# Details: stronger effect = higher value, concentration not given here
# [1] = M. tuberculosis DsRed fluorescence growth inhibition
# [2] = M. tuberculosis growth inhibition
Structure (SMILES),inhibition [1],inhibition [2] [%]
N#Cc1cc2c(ccc3ccccc32)oc1=O,17.3% (active),55.9
CNC(=O)c1c(NC(=O)c2cccc(C)c2)sc2c1CCC2,9.53% (inactive),-24.5
CC1(C)C=Cc2c(nc3ccccc3c2NCc2ccccc2)C1,16.7% (active),35.8
O=C(OCc1nnc(-c2ccccc2)o1)c1cc(-c2cccs2)nc2ccccc12,83.3% (active),100
NNC(=O)c1ccc(-c2ccccc2Cl)o1,-6.57% (inactive),6.08
COc1ccc(C(=O)C(CN2CCOCC2)c2ccccc2)cc1 (centres undefined),42.8% (active),77
O=C(CCNc1ccc(Cl)c(C(F)(F)F)c1)c1cccs1,10.9% (active),35.4
Nc1c2c(nc3sc4c(c13)CCCC4)CCCC2,99.7% (active),101
Cc1cccc(C)c1OCc1nnc(SCC(=O)NCCc2ccccc2)o1,84.2% (active),73.9
CCC(OC(C)=O)c1ccc(OC(C)=O)c(OC)c1 (centres undefined),99.1% (active),90.6
O=C(Oc1ccc(Cl)cc1)c1ccc(S(=O)(=O)c2ccc(Cl)cc2)cc1,55.3% (active),74.8
CCCn1c(CNc2ccccc2O)nc2ccccc21,99.4% (active),100
O=C(Nc1nc2c(Cl)cccc2s1)c1ccc([N+](=O)[O-])o1,-3.76% (inactive),28.2
COc1ccccc1NC(=O)CSc1nc2cc3ccccc3cc2[nH]1,-0.285% (inactive),-21.7
Cc1ccc(Cn2c(=N)n(CC(O)c3ccc(Cl)c(Cl)c3)c3ccccc32)cc1 (centres undefined),99.8% (active),98.9
O=C(Oc1cccc2cccnc12)c1ccc(Cl)c(S(=O)(=O)N2CCOCC2)c1,100% (active),101
C[n+]1c2n(c3ccccc31)N=C(c1cc(C(C)(C)C)c(O)c(C(C)(C)C)c1)CS2,-2.19% (inactive),3.98
CCN1CCN(c2ccc(NC(=O)CC34CC5CC(CC(C5)C3)C4)cc2Cl)CC1,32.7% (active),46.9
COc1ccc(C(=O)Nc2cc(OC)c(NC(=O)c3ccco3)cc2OC)cc1,0.929% (inactive),-7.24

Structure (SMILES),inhibition [1],inhibition [2] [%]
NC(CC(=O)c1ccc(Cl)cc1Cl)C(Cl)(Cl)Cl (centres undefined),99.7% (active),99.4
Cc1cccc(C(=O)Nc2nnc(C3=COCCO3)o2)c1,8.04% (inactive),3.45
CCN(CC)c1ccc(NC(=O)c2cnccn2)cc1,92.1% (active),96.5
O=[N+]([O-])c1ccc(N2CCN(CCO)CC2)cc1NCCOc1cccc2ccccc12,10.3% (inactive),-3.69
O=c1cc(-c2c(F)c(F)c(F)c(F)c2F)oc2ccccc12,99.2% (active),96.4
COc1ccc(C2CC(c3c(-c4ccccc4)c4cc(Br)ccc4[nH]c3=O)=NN2C(=O)c2ccccc2)cc1 (centres undefined),9.47% (inactive),8.15
CCOC(=O)c1c(-c2ccccc2)csc1NC(=O)c1cc2ccccc2oc1=O,7.43% (active),32.3
CC(=O)Oc1cc2c(cc1Cl)C1(CC(c3ccccc3Cl)O2)CC(C)(C)NC(=S)N1 (centres undefined),-2.34% (inactive),-4.82
O=C(C1CCN(c2nnc(-n3cccc3)s2)CC1)N1CCN(c2cccc(C(F)(F)F)c2)CC1,68.1% (active),27.8
O=C(Nc1nnc(C2CCCCC2)s1)c1sc2ccccc2c1Cl,0.622% (inactive),-19.5
COc1cc(/C=C/c2ccc3c([N+](=O)[O-])cccc3n2)ccc1OCC(=O)O,89.6% (active),92.7
COC(=O)C(C)Oc1ccc2cc(-c3ccc(OC)cc3)c(=O)oc2c1 (centres undefined),66.3% (active),96.3
COCCCNC(=O)c1c(NC(=O)c2ccc(C(C)(C)C)cc2)sc2c1CCCC2,15.2% (inactive),-1.37
Cc1cc(NC(=O)CSc2nnc(Cc3ccccc3)o2)no1,-2.93% (inactive),6.89
CCOC(=O)CN(C#N)c1nc(N(C)C)nc(N(C)C)n1,98.5% (active),98.9
O=C(Nc1nnc(-c2ccc3c(c2)CCCC3)o1)c1ccc(Cl)s1,95.5% (active),90.6
Cc1cc(OC(=O)C2CC2)c2c3c(c(=O)oc2c1)CCCC3,22% (inactive),21.7
Cc1cc(C)c2[nH]c3ccccc3c2n1,100% (active),101
O=c1nc2c(O)cccn2c2c1c(=O)[nH]c1ccccc12,-3.23% (inactive),-27.6

Structure (SMILES),inhibition [1],inhibition [2] [%]
COC(=O)CSc1ccc2c(N)c(C(=O)OC)sc2c1,43.5% (active),77.1
CCCc1cc2c(=O)c(-c3ccc4c(c3)OCCCO4)coc2cc1OCC(=O)OCC,62.8% (active),59.1
C=CCn1c(-c2cccs2)nc2ccccc21,97.1% (active),100
COc1cccc(N2CCN(Cc3nc(N)nc(Nc4ccc(C)c(Cl)c4)n3)CC2)c1,9.68% (inactive),23.6
Cc1ccccc1Nc1nc(-c2ccccn2)cs1,87.2% (active),92.7
O=C(C[n+]1cc(-c2ccc(Cl)c(Cl)c2)n2c1CCC2)N1c2ccccc2Sc2ccccc21,37.7% (active),43.1
N=c1sc(/C=C2\C=Nc3ccccc32)c(O)n1-c1nccs1,97.2% (active),94.9
Cc1ccc(C(=O)Oc2cccc(NC(=O)c3ccccc3)c2)cc1C,0.632% (inactive),1.38
CCOC(=O)C1CCCN(c2ccc([N+](=O)[O-])c3nonc23)C1 (centres undefined),29.3% (active),67.6
Cc1cc(C)cc(Nc2cc(C)nc3c(-c4ccccc4)cnn23)c1,5.66% (inactive),21.5
CCCCCn1c(NCc2ccc(N(C)C)cc2)nc2ccccc21,-0.00251% (inactive),-15.7
COC(=O)c1c(-c2ccc(Cl)cc2)csc1NC(=O)c1c(F)c(F)c(F)c(F)c1F,91.1% (active),87.2
CCOC(=O)CSc1nnc(-c2cc(OC)c(OC)c(OC)c2)o1,85.2% (active),90.4
CCOC(=O)CSc1ccc(-c2nc3cc(C)c(C)cc3[nH]2)cn1,94.3% (active),96
Cc1oc2c(c1C(=O)Nc1cccc3ccccc13)CCCC2,13.4% (inactive),21.7
COc1ccccc1NC(=O)CSc1nc(-c2ccccc2)cc(C(F)(F)F)c1C#N,0.888% (inactive),24.8
COc1ccc(OCC(=O)Nc2cccc(Cl)c2)cc1,6.16% (inactive),-19
c1ccc(CCN(Cc2ccccc2)C2CCN(Cc3c[nH]c4ccccc34)CC2)cc1,2.96% (inactive),-21.5
CC1=CC(C)(C)Nc2ccc(OC(=O)c3cccs3)cc21,49.6% (active),74.6
